For three molecules, inhibition results are on record in PubChem BioAssay AID651598 (Sanford-Burnham Center for Chemical Genomics, 2012).

Broadly, the inhibition is the relative decrease from the control value, in per cent.

“And” between values parts separate entries of the source, which are not always exact repeats. Equal values may be shown once.

The assay deals with Apelin receptor (Homo sapiens) (UniProt P35414). Nature of the assay: APJ beta-arrestin recruitment blockade alongside CXCR6 – cell-based, DiscoveRx, panel, CHO-K1, counter-screen for CXCR6 antagonist project, SAR follow-up (AID 651598). The note with it: CHO-K1 PathHunter beta-arrestin luminescence, antagonist mode; run 6, at 80 µM (top of the series).
Apelin receptor (Homo sapiens), sequence (P35414 whole entry, looked up): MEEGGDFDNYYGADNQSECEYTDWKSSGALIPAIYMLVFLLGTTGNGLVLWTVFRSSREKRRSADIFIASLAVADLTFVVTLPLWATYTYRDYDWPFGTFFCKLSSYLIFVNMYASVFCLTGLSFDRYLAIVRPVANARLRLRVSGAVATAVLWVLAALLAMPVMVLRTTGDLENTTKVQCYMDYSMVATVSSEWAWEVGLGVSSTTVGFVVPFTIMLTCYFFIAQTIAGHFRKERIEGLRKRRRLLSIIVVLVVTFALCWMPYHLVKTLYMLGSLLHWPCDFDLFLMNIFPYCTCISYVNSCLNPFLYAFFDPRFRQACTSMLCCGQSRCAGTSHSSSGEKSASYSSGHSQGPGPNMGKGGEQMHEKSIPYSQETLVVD
Consider `COc1cc(C(=O)NC2CC3CCC(C2)N3CC(=O)Nc2ccccc2)cc(OC)c1OC` (stereo not drawn), for which the inhibition was 10.4% and -17.1%.
On to `COc1cc(C(=O)NC2CCN(CC(=O)Nc3ccccc3)CC2)cc(OC)c1OC`, for which the inhibition is -2.93%.
For the molecule `COc1cc(C(=O)NC2CC3CCCC(C2)N3CC(=O)Nc2ccccc2)cc(OC)c1OC` (stereo not drawn), the inhibition was 9.24% and -4.02% and 20.6%.
